Here are results for eight molecules from PubChem BioAssay.

The source made the active and inactive calls.

Assay [1] in a line: E. coli DRC41 culture turbidity changes, primary screen, E. coli filamentation inducer project, strain DRC41, OD650, 48 h (AID 1152).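 Note: E. coli MC1000 strain DRC41 lacking acrAB efflux pump and sulA.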 The settings on record: E. coli DRC41 (acrAB sulA), higher = more signal, called active from +8 up or from −8 down.
Assay [2] in a line: small-molecule binders of probe aLefty1, primary screen, biochemical, small-molecule microarray, 635/667 nm fluorescence (AID 1153).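 Note: score merges spot fluorescence with signal-to-noise ratio from the scanned slide images.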 The settings on record: higher = more signal.
The nature of assay [3]: PSAC antagonists in infected red cells, primary screen, cell-based, P. falciparum Indochina, OD700, 1 h (AID 1154). The settings on record: P. falciparum Indochina infected RBC osmotic lysis, higher = more signal, called active from +8 up or from −8 down.
A short description of assay [4]: PSAC antagonists in infected red cells, primary screen, cell-based, P. falciparum Indochina, OD700, 2 h (AID 1155).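 Note: lysis reports solute entry through the parasite surface anion channel PSAC; channel blockers reduce lysis of infected cells.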 The settings on record: P. falciparum Indochina infected erythrocytes, osmotic lysis OD700; higher = more signal, called active from +8 up or from −8 down.
Assay [5] in a line: osmotic lysis modulators in infected erythrocytes, primary screen, PSAC antagonist project, cell-based, P. falciparum Indochina, OD700, 3 h (AID 1156). The settings on record: higher = more signal, called active from +8 up or from −8 down.
Assay [6] can be described thus: PSAC antagonists in infected red cells, primary screen, cell-based, P. falciparum Indochina, OD700, 18 h (AID 1157). The settings on record: P. falciparum Indochina infected erythrocytes, osmotic lysis OD700, 18 h; higher = more signal, called active from +8 up or from −8 down.
A short description of assay [7]: modulators of S6 phosphorylation in cells, primary screen, cell-based, A549, cytoblot, luminescence, serum-stimulated (AID 1158).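 Note: serum-stimulated A549 lung adenocarcinoma cells; signal is phosphorylated S6 detected by cytoblot immunostaining with HRP secondary.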 The settings on record: A549 phospho-S6 cytoblot, 5 h, higher = more signal.
The target in assay [8] is NADPH oxidase 2 (Homo sapiens) (UniProt P04839). The assay is described as follows: NOX2-dependent H2O2 signal modulators, primary screen, NOX inhibitor project, cell-based, HEK293-NOX2, PMA-stimulated, Amplex Red fluorescence (AID 1159). Note: test concentration not given here. The settings on record: 45 min, higher = more signal, called active from +8 up or from −8 down.
The target in assay [9] is NADPH oxidase 4 (Homo sapiens) (UniProt Q9NPH5). Description: NOX4-dependent H2O2 signal modulators, primary screen, NOX inhibitor project, cell-based, HEK293-NOX4, tetracycline-induced, Amplex Red fluorescence (AID 1160). The settings on record: 45 min, higher = more signal, called active from +8 up or from −8 down.
The target in assay [10] is NADPH oxidase 5 (Homo sapiens) (UniProt Q96PH1). The assay is described as follows: NOX5-dependent H2O2 signal modulators, primary screen, NOX inhibitor project, cell-based, HEK293-NOX5, Amplex Red fluorescence (AID 1161). The settings on record: HEK293-NOX5, ionomycin, 45 min, higher = more signal.
Assay [11] in a line: A549 cell viability effects, profiling panel, calcein-AM fluorescence, 48 h, basal (AID 1162). Note: test concentration not given here. The settings on record: higher = more signal.
A short description of assay [12]: adipocyte viability effects, profiling panel, cell-based, 3T3-L1 adipocytes, calcein-AM fluorescence, 48 h, basal (AID 1163). Note: test concentration not given here. The settings on record: 3T3-L1 adipocytes viability, higher = more signal.
Assay [13] is described as follows: HepG2 cell viability effects, profiling panel, calcein-AM fluorescence, 48 h, basal (AID 1164). Note: test concentration not given here. The settings on record: higher = more signal.
Assay [14] can be described thus: MM1S cell viability effects, profiling panel, calcein-AM fluorescence, 48 h, basal (AID 1165).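 Note: viability of MM1S multiple myeloma cells under basal unstimulated conditions; test concentration not given here.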 The settings on record: higher = more signal.
A short description of assay [15]: basal RPMI8226 viability, no added stimulus, profiling panel, cell-based, calcein-AM fluorescence, 48 h, PK04 Diversity Set (AID 1166).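 Note: cells grown under basal conditions without added stimulus; test concentration not given here.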 The settings on record: RPMI8226 myeloma viability, higher = more signal.
A short description of assay [16]: basal HepG2 mitochondrial membrane potential changes, profiling panel, cell-based, JC-1 fluorescence, 24 h, 100 nL compound (AID 1167). Note: test concentration not given here. The settings on record: higher = more signal.
A short description of assay [17]: basal 3T3-L1 adipocyte mitochondrial potential changes, profiling panel, cell-based, JC-1 fluorescence, 3T3-L1 adipocytes, 24 h, 100 nL compound (AID 1168). Note: test concentration not given here. The settings on record: JC-1 mitochondrial fluorescence, higher = more signal, called active from +8 up or from −8 down.
The nature of assay [18]: basal RPMI8226 mitochondrial membrane potential changes, profiling panel, cell-based, JC-1 fluorescence, 24 h, 100 nL compound (AID 1169). Note: test concentration not given here. The settings on record: RPMI8226 myeloma, JC-1 mitochondrial potential fluorescence, higher = more signal.
Assay [19] can be described thus: basal MM1S mitochondrial membrane potential changes, profiling panel, cell-based, JC-1 fluorescence, 24 h, 100 nL compound (AID 1170). Note: test concentration not given here. The settings on record: higher = more signal.
Assay [20] is described as follows: A549 lung cancer cell viability effects, profiling panel, resazurin fluorescence, 24 h, PK04 Diversity Set (AID 1171). Note: test concentration not given here. The settings on record: higher = more signal, called active from +8 up or from −8 down. A general note: Alamar Blue is a resazurin reagent that responds to reducing activity.

Sequence of NADPH oxidase 2 (Homo sapiens) (P04839 whole entry, looked up): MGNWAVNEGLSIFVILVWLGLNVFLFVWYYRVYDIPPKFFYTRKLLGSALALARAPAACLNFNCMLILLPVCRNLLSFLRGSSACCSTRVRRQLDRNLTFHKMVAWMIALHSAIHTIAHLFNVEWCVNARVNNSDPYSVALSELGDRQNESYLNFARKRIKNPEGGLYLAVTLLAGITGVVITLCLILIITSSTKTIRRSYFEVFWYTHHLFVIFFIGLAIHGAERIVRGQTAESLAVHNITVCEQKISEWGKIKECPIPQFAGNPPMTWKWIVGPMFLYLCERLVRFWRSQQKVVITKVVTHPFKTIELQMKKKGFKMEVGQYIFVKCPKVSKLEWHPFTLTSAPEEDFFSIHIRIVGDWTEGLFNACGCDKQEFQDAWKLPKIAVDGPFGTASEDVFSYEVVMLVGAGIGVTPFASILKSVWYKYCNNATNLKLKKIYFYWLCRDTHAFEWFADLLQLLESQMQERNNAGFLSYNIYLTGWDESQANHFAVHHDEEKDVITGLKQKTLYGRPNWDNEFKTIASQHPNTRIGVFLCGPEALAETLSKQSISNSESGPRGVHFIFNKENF
Sequence of NADPH oxidase 4 (Homo sapiens) (Q9NPH5 whole entry, looked up): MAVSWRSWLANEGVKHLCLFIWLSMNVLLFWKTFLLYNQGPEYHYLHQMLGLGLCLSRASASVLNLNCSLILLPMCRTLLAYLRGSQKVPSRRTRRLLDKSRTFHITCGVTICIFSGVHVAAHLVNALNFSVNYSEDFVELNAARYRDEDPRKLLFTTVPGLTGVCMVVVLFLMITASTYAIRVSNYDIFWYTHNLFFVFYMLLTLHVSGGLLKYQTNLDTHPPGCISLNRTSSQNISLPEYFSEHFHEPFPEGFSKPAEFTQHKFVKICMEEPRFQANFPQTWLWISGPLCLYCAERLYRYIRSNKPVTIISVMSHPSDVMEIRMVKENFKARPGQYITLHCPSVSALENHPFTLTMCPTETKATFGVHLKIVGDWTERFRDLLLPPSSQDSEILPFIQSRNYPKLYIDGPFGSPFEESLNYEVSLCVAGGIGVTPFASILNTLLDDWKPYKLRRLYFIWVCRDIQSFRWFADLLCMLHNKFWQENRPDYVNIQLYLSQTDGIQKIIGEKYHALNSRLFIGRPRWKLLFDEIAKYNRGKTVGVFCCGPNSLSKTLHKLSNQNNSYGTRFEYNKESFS
Sequence of NADPH oxidase 5 (Homo sapiens) (Q96PH1 whole entry, looked up): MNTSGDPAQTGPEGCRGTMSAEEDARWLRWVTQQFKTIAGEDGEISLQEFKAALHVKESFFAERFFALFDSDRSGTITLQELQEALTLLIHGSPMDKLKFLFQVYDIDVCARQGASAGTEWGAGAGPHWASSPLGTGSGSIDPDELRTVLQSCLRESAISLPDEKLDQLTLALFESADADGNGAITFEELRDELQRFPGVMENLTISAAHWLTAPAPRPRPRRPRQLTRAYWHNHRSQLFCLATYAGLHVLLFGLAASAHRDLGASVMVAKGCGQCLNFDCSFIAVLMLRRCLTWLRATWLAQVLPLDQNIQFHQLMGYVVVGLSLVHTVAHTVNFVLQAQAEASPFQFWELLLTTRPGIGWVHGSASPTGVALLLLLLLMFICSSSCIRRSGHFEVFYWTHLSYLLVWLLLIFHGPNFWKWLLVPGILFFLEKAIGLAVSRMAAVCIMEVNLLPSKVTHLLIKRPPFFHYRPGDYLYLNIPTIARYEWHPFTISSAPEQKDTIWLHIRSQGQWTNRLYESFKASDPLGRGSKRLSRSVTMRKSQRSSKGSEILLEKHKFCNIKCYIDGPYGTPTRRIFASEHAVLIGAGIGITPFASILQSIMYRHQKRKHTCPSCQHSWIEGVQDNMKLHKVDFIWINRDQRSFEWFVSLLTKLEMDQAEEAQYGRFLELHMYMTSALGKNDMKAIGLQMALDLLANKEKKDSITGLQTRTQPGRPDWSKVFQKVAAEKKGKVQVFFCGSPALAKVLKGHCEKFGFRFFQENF

In the case of `COc1ccc(C(=O)Nc2ccc(CN3C(=O)[C@]4(O[C@H](CCn5cc([C@H](O)c6ccccc6)nn5)[C@@H]([Si](C)(C)c5ccc(OC)cc5)[C@@H]4C)c4ccccc43)cc2)cc1`, the z-score in assay [1] was -0.372 (inactive); in assay [3], 3.29 (inactive); in assay [4] it was 1.02 (inactive); in assay [5] it was 0.741 (inactive); in assay [6], 1.26 (inactive); in [7] it was 0.319. In addition, the z-score in assay [8] was 0.753 (inactive); in assay [9], 0.206 (inactive); in assay [10], 2.27; in assay [11], -0.0731; in [12] it was -0.145; in [13] it was -4.03. Further, the z-score in assay [14] is -2.67; in assay [15], -3.84; in [16] it was 1.48; in assay [17], 0.374 (inactive); in assay [18] it was -1.12; in [19], -2.36. Further, the z-score in assay [20] is -1.64 (inactive). Moreover, in [2], the composite z-score amounted to 0.193.
Consider `[N-]=[N+]=NCc1ccccc1C[C@@]1(C(=O)NCCN2CCOCC2)N=C(c2ccc(OCCCO)cc2)O[C@@H]1c1ccccc1CN=[N+]=[N-]`, for which the z-score in assay [1] is 0.648 (inactive); in assay [3], 26.4 (active); in assay [4] it was 13.7 (active); in [5], 1.2 (inactive); in [6], 2.26 (inactive); in assay [7], -0.213. Besides, the z-score is 0.528 (inactive) in [8]; 0.116 (inactive) in assay [9]; 2.24 in assay [10]; -0.628 in assay [11]; 0.671 in assay [12]; -0.399 in assay [13]. Also, the z-score was -2.59 in [14]; -2.77 in [15]; 0.787 in assay [16]; 0.0123 (inactive) in assay [17]; -1.06 in assay [18]; -0.797 in assay [19]. Besides, in [20], the z-score is -1.13 (inactive). In addition, the composite z-score in assay [2] is 0.565.
Consider `C[N+](C)(C)CCCCNC(=O)[C@H]1C[C@H]2C(=O)NCC(=O)N2[C@H]1c1ccc(O)cc1`, for which the z-score was 0.77 (inactive) in [1]; 0.367 (inactive) in [3]; 0.0681 (inactive) in [4]; -0.393 (inactive) in [5]; 0.0564 (inactive) in [6]; -0.0248 in [7]. Besides, the z-score in assay [8] was -1.51 (inactive); in [9], -0.769 (inactive); in assay [10] it was 0.226; in assay [11] it was -0.143; in [12], -0.811; in assay [13], 0.658. Also, the z-score was 0.519 in [14]; 0.124 in [15]; 0.227 in [16]; -0.12 (inactive) in assay [17]; -0.797 in assay [18]; -0.988 in [19]. Further, the z-score in [20] is -1.02 (inactive). The molecule also showed a composite z-score in [2] of 0.242.
On to `[N-]=[N+]=NCc1ccccc1C[C@]1(C(=O)NCCN2CCOCC2)N=C(c2ccc(OCCCO)cc2)O[C@H]1c1ccccc1`, for which the z-score is 0.158 (inactive) in assay [1]; 12.7 (active) in assay [3]; 1.83 (inactive) in assay [4]; 1.14 (inactive) in [5]; 1.11 (inactive) in [6]; 0.378 in assay [7]. For the same molecule, the z-score in assay [8] was -1.77 (inactive); in [9] it was -0.0953 (inactive); in assay [10] it was -1.19; in assay [11], 0.112; in assay [12], 0.117; in assay [13] it was -0.493. The z-score in assay [14] is -0.338; in assay [15], -1.06; in assay [16], 0.871; in assay [17], 0.469 (inactive); in assay [18], -0.636; in [19] it was -0.54. Also, the z-score in assay [20] is 1.29 (inactive). The molecule further showed a composite z-score in assay [2] of 0.428.
As to `C=C(/C(=C/C[C@@H](OC(=O)c1ccncc1)c1ccccc1OCCO)c1cnc2ccccc2c1)C(C)C`, the z-score in assay [1] is -0.592 (inactive); in [3], 10 (active); in [4] it was 4.55 (inactive); in [5], -1.59 (inactive); in assay [6], 1.44 (inactive); in assay [7], -0.174. Besides, the z-score in [8] is -2.57 (inactive); in assay [9], -1.11 (inactive); in assay [10], -2.56; in assay [11] it was -0.36; in assay [12], -0.368; in [13], -3.15. The z-score in assay [14] is -3.1; in assay [15], -2.45; in [16], 0.76; in assay [17] it was -0.19 (inactive); in assay [18] it was 0.14; in [19], 1.08. In addition, in assay [20], the z-score was -1.15 (inactive). This molecule also displayed a composite z-score in assay [2] of 0.454.
Consider `O=C(O)[C@]1(CCS(=O)(=O)c2ccccc2)N=C(c2ccc(OCCCO)cc2)O[C@@H]1c1ccccc1`, for which the z-score is 0.139 (inactive) in assay [1]; 11.3 (active) in assay [3]; 1.11 (inactive) in assay [4]; 0.327 (inactive) in assay [5]; -0.169 (inactive) in [6]; -0.515 in assay [7]. The z-score was -0.298 (inactive) in assay [8]; 0.578 (inactive) in assay [9]; 1.1 in assay [10]; 0.195 in [11]; 0.103 in assay [12]; 0.296 in assay [13]. Further, the z-score was -1.2 in assay [14]; 1.18 in assay [15]; -0.509 in [16]; -0.372 (inactive) in assay [17]; -0.928 in assay [18]; 0.0474 in assay [19]. The z-score in assay [20] is 0.704 (inactive). Besides, in [2], the composite z-score worked out at 0.528.
On to `CCOC(=O)C[C@H]1[C@H](OC(=O)c2cc3ccccc3oc2=O)[C@@H](NC(=O)c2ccc3ccccc3n2)c2cc(OCCCO)ccc2N1C(=O)c1ccc2ccccc2n1`, for which the z-score in assay [1] was 1.03 (inactive); in assay [3], 10.8 (active); in [4], 1.56 (inactive); in assay [5] it was 1.25 (inactive); in [6] it was 0.647 (inactive); in [7], -0.112. The z-score in assay [8] was 0.786 (inactive); in assay [9], 0.715 (inactive); in assay [10] it was 2.28; in assay [11], 0.513; in [12], 1.27; in assay [13], 0.717. Besides, the z-score in [14] is -0.255; in [15], -0.719; in [16] it was 0.082; in assay [17] it was -0.33 (inactive); in assay [18], -0.115; in assay [19], 1.17. For the same molecule, in assay [20], the z-score is -0.82 (inactive). In addition, in [2], the composite z-score turned out to be 0.174.
For the molecule `COC(=O)c1ccc(OC)c(/C=C\CC(CCc2ccccc2)OC(C)=O)c1` (stereo not given), the z-score in [1] was -0.601 (inactive); in assay [3] it was 8.9 (active); in assay [4] it was 0.865 (inactive); in assay [5] it was -0.297 (inactive); in assay [6] it was 0.0093 (inactive); in assay [7], -0.0781. Also, the z-score in assay [8] is -0.135 (inactive); in assay [9], 0.424 (inactive); in assay [10] it was -0.983; in [11], -0.349; in assay [12], -0.191; in assay [13] it was -0.349. The z-score in assay [14] is -1.35; in [15], 0.346; in assay [16] it was -1.3; in assay [17], -0.459 (inactive); in [18] it was -0.48; in [19], 0.893. In addition, the z-score in assay [20] was 0.671 (inactive). The molecule further gave a composite z-score in assay [2] of -0.456.
